Source: PubChem BioAssay
The list is not random: actives were taken first. Their share in the collection is about 5.4%.
CSC inhib: cancer stem cell inhibition. 1.1% of 300,000 active. inhibition, % at 7.5 µM. cancer stem cell-like cells viability, luminescence. AID 2717; in the data active = inhibition above about 75%; inconclusive = no clear call, values can overlap the other calls; tested in HMLE shEcad cells
Calb FLC: C. albicans growth modulation with fluconazole; C. albicans CaCi-2 (fluconazole-resistant clinical isolate) + fluconazole, Alamar Blue growth, 48 h; growth inhibition, % (no concentration beside the values); AID 1979; 0.57% of 300,000 active;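 active = growth inhibition above about 58% in most replicates, limit read from the data, passing the limit was not always enough; inconclusive = exactly half the replicates above a set limit; inactive = most replicates below a set limit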;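 note: all wells also contain fluconazole at 8 µg/ml as a sub-toxic cotreatment; 0% = median of DMSO wells and 100% = median of geldanamycin control wells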
PP5 primary: PP5 (human) phosphatase inhibition. inhibition, % at 6.7 µM. 0.18% of 320,000 active. purified PP5c, OMFP substrate fluorescence. AID 1987. P53041;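 active = inhibition above the campaign's mean inhibition across all tested compounds plus 3 SD, cut at about 9.5% in these data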;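 note: 0% = DMSO only and 100% = 100 µM cantharidin control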
PP1 inh: blocks human PP1-alpha phosphatase, a PP5 counter-screen | purified PP1alpha, OMFP fluorescence | inhibition, % at 6.7 µM | AID 2235 | 0.9% of 320,000 active;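 active = inhibition above the mean inhibition of all tested compounds plus 3 SD, computed separately for each screening campaign, cut at about 15% in these data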
Target sequence (P62136 whole entry, looked up): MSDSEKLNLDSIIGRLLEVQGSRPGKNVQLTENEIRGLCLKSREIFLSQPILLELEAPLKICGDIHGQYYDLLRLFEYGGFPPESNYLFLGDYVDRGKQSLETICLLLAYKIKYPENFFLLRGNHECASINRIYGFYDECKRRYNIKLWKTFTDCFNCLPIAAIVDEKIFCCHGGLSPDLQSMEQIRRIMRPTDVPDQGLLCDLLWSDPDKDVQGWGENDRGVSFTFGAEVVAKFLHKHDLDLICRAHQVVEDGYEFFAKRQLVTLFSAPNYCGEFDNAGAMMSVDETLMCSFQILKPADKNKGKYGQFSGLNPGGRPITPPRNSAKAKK
ALR inh: inhibitors of human sulfhydryl oxidase ALR; purified ALR, DTT oxidation, H2O2 HRP-luminol luminescence; 3.8% of 290,000 active; AID 485317; inhibition, % (no concentration beside the values);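 active = mean replicate inhibition above about 79%, with every replicate also reaching it, limit read from the data; inconclusive = only one of the two criteria met; inactive = mean below limit and not every replicate reaching it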
* = called active by the depositor; u = inconclusive; x = not tested or not shown.

SMILES	CSC inhib	Calb FLC	PP5 primary	PP1 inh	ALR inh
CCCCCCn1c(N)c(C(=O)NCCN2CCOCC2)c2nc3ccccc3nc21	111*	7	8	1	-14
O=[As](O)(O)c1ccc(N=Nc2ccc(O)cc2)cc1	-8	7	x	x	99*
CC(C)c1ccc(N2C(=O)NC(=O)/C(=C\c3cnc(-c4ccccc4)nc3)C2=O)cc1	0	-1	4	0	4
Cc1ccccc1-c1nc(CS(=O)CC(=O)N2CCC3(CC2)OCCO3)c(C)o1 (configuration not stated)	-1	5	4	4	100*
COC(=O)C(Cc1ccc(N(CCCl)CCCl)cc1)N=Cc1ccccc1O (configuration not stated)	83*	7	2	-2	x
O=C1CC(C(=O)N2CCC3(CC2)OCCO3)CN1CCc1ccccc1 (configuration not stated)	-7	-7	2	1	2
O=C1NC(=S)N(c2ccccc2)C(=O)/C1=C/c1ccco1	2	1	-1	6	99*
C[CH2][Hg][S]c1ccccc1C(=O)O	104*	x	3	-3	11
CCCC(C)C1(CC)C(=O)NC(=Nc2ccc(F)cc2)NC1=O (configuration not stated)	4	-1	4	-5	-18
COc1c(C=C2C(=O)NC(=O)NC2=O)c(CCN(C)C(=O)c2ccccc2)cc2c1OCO2	-3	30	2	-4	96*
CC/C(=N\Nc1ccccc1)c1c(O)n(-c2ccccc2)c(=O)[nH]c1=O	u	21	0	-2	99*
C=C(COC(C)=O)CC1CC(O)[C@]2(C)OC3CC4OC5C[C@]6(C)O[C@]7(C)CCC8OC9C[C@]%10(C)OC%11C(C)=CC(=O)OC%11CC%10OC9C[C@@H](C)C8OC7CC6O[C@]5(C)C/C=C\C4OC3CC2O1 (some centres not stated)	x	-10	x	x	x
Cc1cc(C)c2c(c1)-c1cc(C)nn1C(c1cccnc1)N2 (configuration not stated)	-12	3	3	1	99*
COc1ccc(CN2C(=O)NC(=O)/C(=C\c3ccco3)C2=O)cc1	3	-6	-1	-3	2
CCOC(=O)C(NC(=O)C(Cc1ccc(N(CCCl)CCCl)cc1)NC(C)=O)C(C)C (configuration not stated)	44	-1	0	-4	4
O=C1NC(=O)N(Cc2ccccc2)C(=O)/C1=C/C=C/c1ccco1	90*	6	-1	4	98*
CCOC(=O)Cn1cc([N+](=O)[O-])nc1[N+](=O)[O-]	-6	-5	2	-2	-41
COC(=O)Cn1cc(C=C2C(=O)NC(=O)NC2=O)c2ccccc21	5	13	0	3	6
CC1(C)CC(CCNCc2ccc3c(c2)OCO3)(Cc2ccccc2)CCO1 (configuration not stated)	-8	-1	1	-5	-8
Cc1ccc(-n2c(O)c(/C=C/C=Nc3ccccc3)c(=O)[nH]c2=O)cc1	x	26	-3	-3	2
Cc1cccc(N2C(=O)NC(=O)/C(=C/c3ccc(N4CCOCC4)cc3)C2=O)c1	10	13	-1	-1	97*
O=[N+]([O-])c1ccc(N2CCNCC2)c2ncccc12	x	14	x	x	x
Fc1ccccc1CCNCc1cccc(Cl)c1Cl	-2	-8	4	3	-8
COC1CC(OC2CCC3(C)C(CCC4C3CCC3(C)C(C5=CC(=O)OC5)C(OC(C)=O)CC43O)C2)OC(C)C1OC1OC(COC2OC(CO)C(O)C(O)C2O)C(O)C(O)C1O (configuration not stated)	79*	-2	4	-5	-12
CC(=O)OC1N=C(c2ccccc2)c2cc(Br)ccc2N(C)C1=O (configuration not stated)	-20	20	2	1	x
COc1cccc(N2C(=O)NC(=O)/C(=C/c3ccc([N+](=O)[O-])s3)C2=O)c1	2	-1	3	1	-5
Cc1nn(Cc2ccccc2)c(Cl)c1C(=O)O	x	-3	1	-3	-4
COc1ccccc1CN1CCN(C(=O)COc2ccccc2)CC1	-5	1	0	-2	-2
CN1Cc2cccnc2N(C)Cc2cc(Cl)ccc21	1	1	2	8	99*
CCCCC/C(=N\O)c1c[nH]c2ccccc12	x	-25	3	2	48
